# Several values for one entry are separate records, joined by “and”; a condition that tells them apart may be missing. Identical values can stand only once. Inconclusive results are not listed. Some structures have more than one record in an assay (separate samples or runs), and their calls can disagree. Activity calls are given as the source filed them. How the source made its calls, unless noted: active means hit-call score of the fitted dose curve at least 0.9, where 1 is the maximum; inactive means score below 0.9.
# Legend:
# [1] = IUF_NPC2c_oligodendrocyte_migration_120hr: Leibniz Research Institute for Environmental Medicine (IUF) 120-hour Neural Progenitor Cell Migration Assay for Oligodendrocyte Migration (NPC2c) (AID 2284297);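 further: O4-positive oligodendrocyte migration distance divided by radial glia migration distance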
# In short: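 Human fetal cortex-derived neural progenitor spheres (0.3 mm) were plated on poly-D-lysine/laminin in N2 differentiation medium and exposed to 7 concentrations for 120 h, with half-medium renewal at day 3. Oligodendrocyte migration distance was normalized to radial glia migration, relative to DMSO.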
# [2] = IUF_NPC2a_radial_glia_migration_120hr: Leibniz Research Institute for Environmental Medicine (IUF) 120-hour Neural Progenitor Cell Migration Assay for Radial Glia Migration (NPC2a) (AID 2284298)
# In short: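 Single 0.3 mm primary human fetal-cortex (GW 16-19) NPC spheres were plated on poly-D-lysine/laminin in N2 differentiation medium and exposed from day 0 for 120 h, half-medium refreshed day 3. Migration distance came from Hoechst nuclei-density imaging, relative to DMSO.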
# [3] = IUF_NPC2a_radial_glia_migration_72hr: Leibniz Research Institute for Environmental Medicine (IUF) 72-hour Neural Progenitor Cell Migration Assay for Radial Glia Migration (NPC2a) (AID 2284299)
# In short: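 Single 0.3 mm neurospheres were plated per well in N2 differentiation medium and exposed from the start of differentiation. After 72 hours, brightfield images were taken and radial glia migration from the sphere core edge was measured manually in four directions, averaged per well.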
# [4] = IUF_NPC2b_neuronal_migration_120hr: Leibniz Research Institute for Environmental Medicine (IUF) 120-hour Neural Progenitor Cell Migration Assay for Neuron Migration (NPC2b) (AID 2284300)
# In short: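 Primary human fetal cortex neural progenitor spheres (0.3 mm) plated on poly-D-lysine/laminin in N2 differentiation medium, exposed 120 h with half-medium refresh at day 3. TUBB3-stained neuron distance from sphere core, normalized to radial glia migration, versus DMSO.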
# [5] = IUF_NPC3_neuronal_differentiation_120hr: Leibniz Research Institute for Environmental Medicine (IUF) 120-hour Neuronal Differentiation Assay (NPC3) (AID 2284301)
# In short: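 Neuronal differentiation of primary human neural progenitors measured by high-content imaging: percent TUBB3+ of Hoechst+ nuclei within migrated area at 120 h, seven-point serial dilution plus solvent control, gain or loss relative to DMSO.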
# [6] = IUF_NPC4_neurite_length_120hr: Leibniz Research Institute for Environmental Medicine (IUF) 120-hour Neuronal Morphology Assay for Neurite Length (NPC4) (AID 2284302)
# In short: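 Neurons from differentiating human fetal neural progenitor spheres are scored for average neurite length after five days of compound exposure. Fitting uses DMSO as negative control.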
# [7] = IUF_NPC4_neurite_area_120hr: Leibniz Research Institute for Environmental Medicine (IUF) 120-hour Neuronal Morphology Assay for Neurite Area (NPC4) (AID 2284305; active means hit-call score of the fitted dose curve at least 0.9, where 1 is the maximum)
# In short: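 Endpoint at 120 h: automated imaging of TUBB3/Hoechst-stained differentiating human neural progenitor spheres, neurite area per neuron from skeletonization. DMSO solvent control, not above 0.1%, set the baseline; medium was half-replaced on day 3.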
# [8] = IUF_NPC2-5_cytotoxicity_72hr: Cytotoxicity Assessment at 72 hours in the Leibniz Research Institute for Environmental Medicine (IUF) Neural Progenitor Cell Migration and Differentiation Assay for Cytotoxicity (NPC2-5) (AID 2284306; active means hit-call score of the fitted dose curve at least 0.9, where 1 is the maximum;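 further: LDH release into supernatant measured by resorufin fluorescence marking membrane damage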)
# In short: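 Primary human neural progenitor spheres migrate and differentiate on laminin. Compound is present from the start of differentiation, with DMSO kept at or below 0.1%. At 72 h, supernatant LDH is quantified fluorometrically, with values fitted in the positive direction.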
# [9] = IUF_NPC2-5_cytotoxicity_120hr: Cytotoxicity Assessment at 120 hours in the Leibniz Research Institute for Environmental Medicine (IUF) Neural Progenitor Cell Migration and Differentiation Assay (NPC2-5) (AID 2284307; active means hit-call score of the fitted dose curve at least 0.9, where 1 is the maximum;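 on AC50: LDH released into supernatant as membrane damage marker via resorufin fluorescence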)
# In short: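 Human fetal neural progenitor spheres (0.3 mm, GW 16-19 cortex) were plated on poly-D-lysine/laminin in N2 differentiation medium and exposed for 120 h, with half-medium refresh at day 3. LDH release into supernatant was read by resorufin fluorescence.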
# [10] = IUF_NPC2-5_cell_number_120hr: Cell Number Assessment at 120 hours in the Leibniz Research Institute for Environmental Medicine (IUF) Neural Progenitor Cell Migration and Differentiation Assay (NPC2-5) (AID 2284308);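 further: count of Hoechst-stained nuclei in migration zone around plated human neural progenitor spheres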
# In short: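 Primary human fetal neural progenitor spheres (GW 16-19, 0.3 mm) plated on poly-D-lysine/laminin in N2 differentiation medium, exposed from day 0 for 120 h with half-medium refresh at day 3; Hoechst-positive nuclei counted in migration area versus DMSO control.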
# [11] = IUF_NPC2-5_viability_120hr: Viability Assessment at 120 hours in the Leibniz Research Institute for Environmental Medicine (IUF) Neural Progenitor Cell Migration and Differentiation Assay (NPC2-5) (AID 2284312)
# In short: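 Human fetal (GW 16-19) neural progenitor spheres of 0.3 mm were plated on poly-D-lysine/laminin in N2 differentiation medium and exposed from day 0 for 120 h, with half-medium refresh at day 3. Viability was read as alamar blue resazurin-to-resorufin fluorescence against DMSO.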
# [12] = CCTE_Mundy_HCI_iCellGluta_NOG_NeuriteLength: CCTE's Neurite Outgrowth Assay in iCellGluta cells for Neurite Length, Mundy Lab (AID 2284318; active means hit-call score of the fitted dose curve at least 0.9, where 1 is the maximum)
# In short: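 Automated high-content imaging of betaIII-tubulin (Alexa Fluor-488) and Hoechst-stained cells gave neurite length, normalized to the DMSO baseline.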
# [13] = TAMU_PeakParms_SingleDonor1434_Asystole: Texas A&M University (TAMU) 1.5-hr Human Induced Pluripotent Stem Cell (iPSC)-derived Cardiomyocytes Calcium (Ca+2) Flux Assay for Cardiotoxicity: Asystole (quiescence of beating) (AID 2284328; active means hit-call score of the fitted dose curve at least 0.9, where 1 is the maximum)
# In short: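 Human iPSC-derived cardiomyocytes (donor 1434) were exposed to 0.2, 1, 10 and 100 uM compound in 0.5% DMSO for 90 min at 37C. Ca2+-dye fluorescence gave average peak frequency; POD is EC95, a 95% beat-rate drop versus DMSO.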
# [14] = IUF_NPC1_cytotoxicity_72hr: Cytotoxicity Assessment at 72 hours in the Leibniz Research Institute for Environmental Medicine (IUF) Neural Progenitor Cell Proliferation Assay (NPC1) (AID 2284332; active means hit-call score of the fitted dose curve at least 0.9, where 1 is the maximum;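 further: rising LDH signal means more cytotoxicity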)
# In short: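 Membrane-integrity loss is scored from LDH released into the medium, detected as resorufin fluorescence, with activity fitted upward relative to baseline. Test material stays on human fetal-derived progenitor spheres for 72 h.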
# [15] = CCTE_Mundy_HCI_iCellGluta_NOG_NeuriteCount: CCTE's Neurite Outgrowth Assay in iCellGluta cells for Neurite Count, Mundy Lab (AID 2284342; active means hit-call score of the fitted dose curve at least 0.9, where 1 is the maximum;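 further: chemical exposure about 48 hours starting 2 hours after plating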)
structure (smiles),measurement,setting,value
[CH3][Hg][Cl],outcome,[1],inactive
same,AC50,[2],1.05 µM (active) and 160 nM (active)
same,AC50,[3],1.11 µM (active) and 255 nM (active)
same,AC50,[4],138 nM (active)
same,outcome,[4],inactive
same,AC50,[5],325 nM (active) and 124 nM (active)
same,AC50,[6],298 nM (active) and 69.7 nM (active)
same,AC50,[7],629 nM (active) and 78.3 nM (active)
same,outcome,[8],inactive
same,AC50,[9],275 nM (active)
same,outcome,[9],inactive
same,AC50,[10],823 nM (active) and 130 nM (active)
same,AC50,[11],276 nM (active)
same,outcome,[11],inactive
same,AC50,[12],76.3 nM (active)
same,outcome,[13],inactive
same,outcome,[14],inactive
same,AC50,[15],96.5 nM (active)
